Assay outcomes deposited in PubChem BioAssay by National Center for Advancing Translational Sciences (NCATS).
NPC1 promoter act = activators of NPC1 promoter. Huh7 NPC1 promoter luciferase reporter, 24 h. Potency, µM (top dose mostly 9.22 µM), for inactives: top-dose activation, most hits filed as activators. 320,000 compounds, 2.4% hits. AID 485313; also: % of control where 0% means no effect; nearly all actives have a fitted effect of over 60% in size
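Huh7 cells stably carrying NPC1 promoter–luciferase, plated in Opti-MEM with 10% FBS for 2 h, were exposed to compound in DMSO for 24 h at 37 °C; luciferase reagent was added for 10 min and luminescence read.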
ELG1 genotoxic = genotoxicity induction in ELG1-luciferase HEK293T cells; HEK293T ELG1-luciferase reporter, luminescence, 16 h; Potency, µM (highest dose often 46 µM), for inactives: at the top dose activity change, positive = activation, usual class: activators; 330,000 compounds, 1.3% hits; also: % of control where 0% means no effect; nearly all actives have a fitted effect of over 60% in size
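HEK293T cells expressing luciferase-tagged ELG1 were treated with compound or DMSO for 16 hr at 37°C. Luciferase activity was then read after 30 min with ONE-Glo at room temperature; rising signal flags genetic stress.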
ELG1 DNA repair = inhibitors of ELG1-dependent DNA repair in HEK293T cells; Potency, µM (highest dose often 46.1 µM), inactives show top-dose activity change, negative = inhibition, actives largely listed as inhibitors; HEK293T ELG1-luciferase reporter, luminescence, 16 h; DNA damage induced by 5-fluorouridine; 330,000 compounds, 2.3% hits; also: % is scaled to controls: 0 for no effect and ±100 for the full control effect; nearly all actives have a fitted effect of over 55% in size
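Overnight (16 hr) co-exposure of 2,000 cells/well to 5-fluorouridine and compound at 37 °C preceded detection. Luciferase was quantified via ONE-Glo luminescence; loss of signal denotes inhibition.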
Rab9 promoter act = Rab9 promoter activation; Huh7 Rab9 promoter-luciferase reporter, luminescence, 24 h; Potency, µM (highest dose often 9.22 µM), inactives show at the top dose activation, negative = inhibition, most hits filed as activators; 320,000 compounds, 2.8% hits; also: % of control where 0% means no effect; nearly all actives have a fitted effect of over 60% in size
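Cells were plated at 1500 per well in reduced-serum medium with 10% FBS and left 2 h. Compound in DMSO was then added for 24 h at 37 °C. Reporter signal was read by luminescence after 10 min with luciferase detection reagent.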
SMN2 splice enh = SMN2 splice variant enhancement | 210,000 compounds, 2.8% hits | Potency, µM (top dose mostly 46.1 µM), for the others: at the highest dose activity change, positive = activation, most hits filed as activators | HEK293 SMN2-luciferase splicing reporter, luminescence, 30-36 h; also: % of control where 0% means no effect; nearly all actives have a fitted effect of over 55% in size
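HEK293 cells carry an SMN2 minigene-luciferase reporter in which exon 7 inclusion puts luciferase in frame. Cells were seeded at 2000 cells/well, attached for 10-12 hours, then exposed to compounds for 30-36 hours at 37C before ONE-Glo luminescence.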
FLuc modulator = firefly luciferase modulation, counter-screen for miR-21 project; purified FLuc, Km substrates, luminescence inhibition; Potency, µM (highest dose often 57.5 µM), for the others: at the top dose activity change, negative = inhibition, usual class: inhibitors; 360,000 compounds, 6.9% hits; AID 588342;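 also: plate controls were vehicle for no effect and reference inhibitor for full effect; nearly all actives have a fitted effect of over 55% in size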
Target sequence (P08659 whole entry, looked up): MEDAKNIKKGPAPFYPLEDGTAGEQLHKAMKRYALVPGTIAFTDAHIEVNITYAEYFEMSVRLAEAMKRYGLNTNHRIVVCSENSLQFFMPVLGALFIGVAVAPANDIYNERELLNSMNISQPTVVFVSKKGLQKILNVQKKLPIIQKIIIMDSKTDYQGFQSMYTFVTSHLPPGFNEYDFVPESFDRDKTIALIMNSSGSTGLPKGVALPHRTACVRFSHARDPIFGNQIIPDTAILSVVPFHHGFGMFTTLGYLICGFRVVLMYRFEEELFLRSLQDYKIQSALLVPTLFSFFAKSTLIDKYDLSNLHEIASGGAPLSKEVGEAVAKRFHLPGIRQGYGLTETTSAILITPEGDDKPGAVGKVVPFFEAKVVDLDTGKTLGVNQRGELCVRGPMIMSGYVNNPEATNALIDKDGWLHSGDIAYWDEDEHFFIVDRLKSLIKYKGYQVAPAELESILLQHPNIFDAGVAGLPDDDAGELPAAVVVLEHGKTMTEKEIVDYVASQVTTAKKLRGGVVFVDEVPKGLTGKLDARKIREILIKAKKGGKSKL
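Biochemical qHTS of compounds, final roughly 60 µM downward over six points, against 10 nM purified firefly luciferase using Km concentrations of substrates (10 uM D-luciferin, 10 uM ATP) in Tris acetate pH 7.5 buffer; luminescence output.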
Starred values were filed as active, the others as inactive; ? = inconclusive; / = no result shown; [ ] = dose if it differs, or a comment. Sampled rows, rich in hits. Any-hit rate of the full collection: about 9.2%. Calls follow the shape of the dose curve; as a rule, active = well fitted curve in the direction sought with a large enough effect; inconclusive = small, poorly fitted or top-dose-only effect, or another doubt; inactive = no such curve, though single readings can be large; an effect the other way counts as inactive or inconclusive. Potency is read from the fitted curve at half-maximal effect.

SMILES	NPC1 promoter act	ELG1 genotoxic	ELG1 DNA repair	Rab9 promoter act	SMN2 splice enh	FLuc modulator
CCCC(=O)N1c2ccccc2[C@@H](N(C(C)=O)c2ccccc2)C[C@H]1C	-2%	0%	7%	5%	6%	1%
CCOC(=O)C1=C(C)N=C2SC(C(=O)OC)=CC(=O)N2C1c1ccc(OC)cc1 (stereo not given)	-5%	?	?	2%	-33%	-2%
COc1ccc(-n2c(SCC(=O)N3CCC(C)CC3)nc3c([nH]c4ccccc43)c2=O)cc1	/	/	/	/	/	4%
Cc1ccnc(NC(=O)c2ccc(NC(=O)CC3SC(N4CCCC4)=NC3=O)cc2)c1 (stereo not given)	15%	8%	3%	22%	/	-16%
CCc1ccc(S(=O)(=O)Nc2ccc(-c3nc4cccnc4s3)cc2)s1	15%	15µM*	?	?	16µM*	?
COC(=O)c1ccc(/C=C(\C#N)c2nc3ccccc3s2)cc1	6%	7%	?	6%	-2%	?
CN1CCN(c2ccccc2NC(=S)NC(=O)c2cc3ccccc3o2)CC1	0%	0%	11%	4%	/	0%
c1ccc(Cn2nc(-c3ccccc3)nc2-c2ccccc2)cc1	13%	?	?	18%	25%	21µM*
O=C(Nc1cccc2cccnc12)c1ccc(Cl)cc1	7%	13%	?	10%	/	30µM*
COc1ccc(CNC(=O)CN2C(=O)CCCc3ccccc32)cc1	/	/	/	/	/	-3%
CCN(CC)S(=O)(=O)c1ccc(N2CCOCC2)c(NC(=O)C2CCCO2)c1 (stereo not given)	-5%	3%	3%	-6%	/	1%
Cc1ccc(C(=O)N2CCCC(CCC(=O)N3CCN(c4ccccn4)CC3)C2)cn1 (stereo not given)	2%	-5%	2%	-3%	/	-1%
Cc1cccc(NC(=S)NNC(=O)c2ccc(O)cc2O)c1C	-1%	-12%	10µM*	16%	-48%	?
COc1ccc(-c2cc(C(=O)N3CCOCC3)no2)cc1OC	?	?	?	22%	21%	?
O=C(COc1cc(F)ccc1[N+](=O)[O-])NCCN1C(=O)CSC1=O	/	-2%	-9%	/	/	/
CCc1cc2c(=O)c(-c3ccc4c(c3)OCCO4)coc2cc1OC(=O)c1ccco1	1.8µM*	1.5µM*	?	2µM*	?	1.1µM*
COc1cc(/C=N/NC(=O)Nc2ccccc2)ccc1OC(C)=O	28%	?	?	?	?	11µM*
COc1cccc(NC(=O)Cn2c(=O)n(CCCCC(=O)NCCc3ccccc3)c(=O)c3ccccc32)c1	/	/	/	/	-3%	-5%
COC(=O)c1[nH]c2ccc(C)cc2c1NC(=O)C1=COCCO1	0%	1%	-15%	0%	16%	?
Cc1ccc(-c2nnn(CC(=O)O)n2)cc1	-3%	3%	5%	-11%	-15%	-10%
NC1=NC(=O)/C(=C\c2cccs2)S1	0%	8%	26%	-6%	3%	?
Cc1cc(C(=O)Nc2nnc(-c3ccccc3)s2)no1	26%	20%	?	?	-3%	27µM*
O=C(Nc1ccc(OC(F)(F)F)cc1)c1cnc2n(c1=O)CCS2	?	7.3µM*	?	14%	-55%	-11%
CC(C)(C)c1csc(NC(=O)c2ccc3nccnc3c2)n1	2.5µM*	8%	?	3.5µM*	14%	8.5µM*
COc1ccccc1/C=N/NC(=O)c1cccc(NC(=O)c2ccccc2C)c1	-3%	-18%	0%	1%	/	15µM*
SMILES	NPC1 promoter act	ELG1 genotoxic	ELG1 DNA repair	Rab9 promoter act	SMN2 splice enh	FLuc modulator
CCN(CC)C1CCN(Cc2cn[nH]c2-c2ccc(OC)c(F)c2)C1 (stereo not given)	-2%	2%	-15%	11%	/	-1%
Nc1ccc(O)c(-c2nc3ccccc3s2)c1	3.2µM*	?	?	?	?	6µM*
CN1C(=O)C(C)(C)c2cc(S(=O)(=O)N3CCCC(C(=O)NCc4ccc(Cl)cc4)C3)ccc21 (stereo not given)	0%	-6%	15µM*	-4%	/	-2%
CCCCOc1ccc(-c2csc(N)n2)cc1[N+](=O)[O-]	2.5µM*	?	?	2.8µM*	13µM*	3.8µM*
Cc1ccc(-n2c(C)cc(C(=O)COc3cccnc3[N+](=O)[O-])c2C)cc1	-2%	?	?	-5%	-42%	17µM*
COc1ccc(-c2c(=O)n(OCc3ccccn3)c3ccccc3[n+]2[O-])cc1OC	-1%	-5%	13µM*	-5%	-29%	0%
COc1ccc(C2Nc3cccc4cccc(c34)N2)cc1	13%	2%	11%	-2%	-4%	?
COc1ccc(N2CCN(c3cc(C)c4ccc(O)cc4n3)CC2)cc1	-2%	2%	-6%	1%	16%	4%
O=C(O)/C(=C\c1ccc(Cl)cc1)c1ccc(F)cc1	-1%	1%	3%	-3%	10%	?
CCOc1ccc2c(c1)S/C(=C\c1cccs1)C(=O)N2	?	?	?	?	/	9.5µM*
COc1ccc(Cl)cc1NC(=S)NCCSc1ccc(C)cc1	3%	-3%	-2%	-3%	/	-2%
O=C(COC(=O)c1ncc(Cl)c(Cl)c1Cl)Nc1cccnc1Cl	7%	-1%	0%	-5%	/	0%
Cc1cc(C(=O)CSc2ccc3c(c2)OCCO3)c(C)n1C1CC1	?	?	?	2.8µM*	?	11µM*
COc1ccc(OC)c(CNS(=O)(=O)c2c(C)nc3scc(C)n3c2=O)c1	-1%	2%	23%	4%	/	0%
CC(=O)N1CCN(c2ccccc2NC(=O)c2ccco2)CC1	0%	-1%	6%	1%	/	-2%
O=C(Nc1ccc2c(c1)OCCO2)Nc1ccc2c(c1)OCO2	0.4µM*	?	?	0.1µM*	2.5µM*	0.95µM*
O=C(Cn1nnc2ccccc21)OCc1ccccc1	-6%	1%	15%	0%	/	21µM*
N#C/C(=C\c1ccc[nH]1)C(=O)Nc1ccccc1F	1.3µM*	12µM*	?	0.5µM*	/	?
COc1ccc(/C=C/C(=O)Nc2cc(C)on2)cc1	2.8µM*	14%	?	1.6µM*	10µM*	?
CC(=O)c1ccccc1NC(=O)COC(=O)C1=NN(c2ccccc2)C(=O)CC1	-4%	0%	15%	3%	/	0%
O=C(CCCc1ccccc1)NC12CC3CC(CC(C3)C1)C2	3.2µM*	?	?	2.2µM*	/	9.5µM*
